Bioassay records from PubChem.
PostGolgi yeast – phenotypic screen on post-Golgi transport, primary screen; post-Golgi transport phenotypic cell assay; inhibition, % at 10 µM; 98,000 tested, 0.9% active; AID 739, 2007;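 also: yeast cells grown in 1536-well plates; yeast grown about 18 h at 30C before absorbance read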
CYP2C19 act – human CYP2C19 activators, primary screen, biochemical, luminescence; 96,000 tested, under 10 active; activation factor at 5 µM; recombinant CYP2C19, luciferin-H EGE luminescence; active compounds read high; 0 = fully inhibited enzyme, 1 = untreated enzyme;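 active = activation factor of at least 2 at 5 µM in the primary screen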
Target sequence (P33261 whole entry, looked up): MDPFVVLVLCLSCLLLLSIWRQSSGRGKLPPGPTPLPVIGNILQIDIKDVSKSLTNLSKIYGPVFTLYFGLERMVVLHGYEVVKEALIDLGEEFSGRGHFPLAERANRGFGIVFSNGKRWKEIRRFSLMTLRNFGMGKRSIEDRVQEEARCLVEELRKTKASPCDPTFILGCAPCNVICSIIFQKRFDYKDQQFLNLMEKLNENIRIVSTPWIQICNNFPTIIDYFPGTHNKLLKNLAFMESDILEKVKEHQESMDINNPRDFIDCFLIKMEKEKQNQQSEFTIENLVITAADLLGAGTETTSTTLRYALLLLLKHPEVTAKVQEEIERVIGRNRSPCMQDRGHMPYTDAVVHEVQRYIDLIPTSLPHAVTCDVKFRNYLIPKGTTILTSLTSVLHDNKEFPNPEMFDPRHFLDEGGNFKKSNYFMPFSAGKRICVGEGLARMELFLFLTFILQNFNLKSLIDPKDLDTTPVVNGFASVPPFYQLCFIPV
CYP2C9 inhib – blockers of cytochrome P450 2C9 activity – biochemical, luminescence, ADME assay, primary screen; P11712; CYP2C9 Supersomes, luciferin-H conversion; inhibition, % at 5 µM; 96,000 tested, 20% active; AID 777, 2007;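 active = blocking of liver enzyme CYP2C9 beyond about 50% at 5 µM, limit read from the data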
PostGolgi ctrl – growth inhibition of yeast control strain, primary screen, counter-screen for post-Golgi transport modulator project; efflux-deficient yeast background strain, growth absorbance A615, 16 h; inhibition, % at 10 µM; 98,000 tested, 5% active
CYP2C9 activ – human CYP2C9 activators, primary screen, biochemical, luminescence | Cytochrome P450 2C9 (Homo sapiens), P11712 | recombinant CYP2C9, luciferin-H conversion; active compounds read high; factor 1 = untreated enzyme, 0 = blocked | activation factor at 5 µM | 96,000 tested, 1.4% active;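 active = activation factor of 2 or more for CYP2C9 at a 5 µM dose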
CYP2C19 inhib – blockers of cytochrome P450 2C19 activity – biochemical, luminescence, ADME assay, primary screen; inhibition, % at 5 µM; 96,000 tested, 21% active; CYP2C19 Supersomes, luciferin-H EGE luminescence, 30 min; P33261;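 active = CYP2C19 inhibition above a set limit at 5 µM in the primary screen, cut at about 50% in these data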
Numbers stand for hits. Rows were chosen to be rich in hits. Some 32% of all compounds tested hit in one or more screens of this group. Rule as the data show it, unless noted: active = inhibition above about 30%; inactive = the rest.

Results for O=C(NCc1ccccc1)c1ccc2c(c1)C(=O)N(Cc1ccncc1)C2=O ?
PostGolgi yeast: inactive; CYP2C19 act: inactive; CYP2C9 inhib: 90; PostGolgi ctrl: inactive; CYP2C9 activ: inactive; CYP2C19 inhib: 71

Results for O=C(Nc1ccccc1Cl)N1CCn2c(nc3ccccc32)C1 ?
PostGolgi yeast: inactive; CYP2C19 act: inactive; CYP2C9 inhib: inactive; PostGolgi ctrl: inactive; CYP2C9 activ: inactive; CYP2C19 inhib: 52

What do the screens show for `O=C(Cn1nc(C(=O)O)c2ccccc2c1=O)NCCC1=CCCCC1`?
PostGolgi yeast: inactive; CYP2C19 act: inactive; CYP2C9 inhib: inactive; PostGolgi ctrl: inactive; CYP2C9 activ: inactive; CYP2C19 inhib: 58

What do the screens show for `O=c1c2ccccc2nc(SCc2nnc(-c3ccccc3Br)o2)n1Cc1ccco1`?
PostGolgi yeast: inactive; CYP2C19 act: inactive; CYP2C9 inhib: 94.0; PostGolgi ctrl: inactive; CYP2C9 activ: inactive; CYP2C19 inhib: 75.9

What do the screens show for `O=C(COC(=O)C1CC2C=CC1C2)NCc1ccco1` (stereo not drawn)?
PostGolgi yeast: inactive; CYP2C19 act: inactive; CYP2C9 inhib: inactive; PostGolgi ctrl: inactive; CYP2C9 activ: inactive; CYP2C19 inhib: 64

How did CCCCNC(=O)OCC(CC)NC(=O)OC(C)C (stereo not drawn) do in these assays?
PostGolgi yeast: inactive; CYP2C19 act: inactive; CYP2C9 inhib: inactive; PostGolgi ctrl: inactive; CYP2C9 activ: inactive; CYP2C19 inhib: 53

How did CCCCCn1c(SCC(=O)OCC)nc2cc(C(=O)NCc3ccco3)ccc2c1=O do in these assays?
PostGolgi yeast: inactive; CYP2C19 act: inactive; CYP2C9 inhib: inactive; PostGolgi ctrl: inactive; CYP2C9 activ: inactive; CYP2C19 inhib: inactive

How did CC(=O)c1ccc(Oc2ncnc3sccc23)c(CN2CCOCC2)c1 do in these assays?
PostGolgi yeast: inactive; PostGolgi ctrl: inactive

What do the screens show for `CCOc1ccc2c(c1)-c1c(ssc1=S)C(C)(C)N2C`?
PostGolgi yeast: inactive; CYP2C19 act: inactive; CYP2C9 inhib: inactive; PostGolgi ctrl: inactive; CYP2C9 activ: inactive; CYP2C19 inhib: inactive

What do the screens show for `O=C(O)C1CCN(c2nc(-c3ccccc3)nc3c2oc2ccccc23)CC1`?
PostGolgi yeast: inactive; CYP2C19 act: inactive; CYP2C9 inhib: inactive; PostGolgi ctrl: inactive; CYP2C9 activ: inactive; CYP2C19 inhib: inactive

What do the screens show for `CCn1c(SC)nnc1-c1c[nH]c2ccccc12`?
PostGolgi yeast: inactive; CYP2C19 act: inactive; CYP2C9 inhib: inactive; PostGolgi ctrl: inactive; CYP2C9 activ: inactive; CYP2C19 inhib: 72

How did COc1cccc(C2NC(=O)NC(C)=C2C(=O)Nc2cccc(C)c2C)c1 (stereo not drawn) do in these assays?
PostGolgi yeast: inactive; CYP2C19 act: inactive; CYP2C9 inhib: inactive; PostGolgi ctrl: inactive; CYP2C9 activ: inactive; CYP2C19 inhib: inactive

How did COc1ccc(OC)c(NC(=O)CSc2nnc(Cn3c(=O)sc4ccccc43)n2C)c1 do in these assays?
PostGolgi yeast: inactive; PostGolgi ctrl: inactive

Results for O=C(C1COc2ccccc2O1)N1CCN(c2ccccc2)CC1 (stereo not drawn) ?
PostGolgi yeast: inactive; CYP2C19 act: inactive; CYP2C9 inhib: 75; PostGolgi ctrl: inactive; CYP2C9 activ: inactive; CYP2C19 inhib: 85

Results for O=C(c1ccc(Cl)c(S(=O)(=O)Nc2ccc(F)cc2)c1)N1CCN(c2ccccn2)CC1 ?
PostGolgi yeast: inactive; CYP2C19 act: inactive; CYP2C9 inhib: 70; PostGolgi ctrl: inactive; CYP2C9 activ: inactive; CYP2C19 inhib: 67

Results for CCCC1=C(C(=O)OCC)C(c2ccc(O)cc2)n2ncnc2N1 (stereo not drawn) ?
PostGolgi yeast: inactive; CYP2C19 act: inactive; CYP2C9 inhib: 93; PostGolgi ctrl: inactive; CYP2C9 activ: inactive; CYP2C19 inhib: inactive

How did O=C(c1cc(-c2ccco2)on1)N1CCN(C(c2ccccc2)c2ccccc2)CC1 do in these assays?
PostGolgi yeast: inactive; CYP2C19 act: inactive; CYP2C9 inhib: inactive; PostGolgi ctrl: inactive; CYP2C9 activ: inactive; CYP2C19 inhib: inactive

Results for Cc1c(S(=O)(=O)Nc2cc(Cl)ccc2Cl)c(=O)n(C)c(=O)n1C ?
PostGolgi yeast: inactive; PostGolgi ctrl: inactive

What do the screens show for `COc1ccc(/C=N/NC(=O)c2ccc(Cn3cc([N+](=O)[O-])cn3)o2)c(OC)c1C`?
PostGolgi yeast: inactive; CYP2C19 act: inactive; CYP2C9 inhib: inactive; PostGolgi ctrl: inactive; CYP2C9 activ: inactive; CYP2C19 inhib: inactive
